hiPSC survival = increases survival of single human iPS cells. survival enhancement, % at 20 µM. hiPSC single-cell survival, ATPlite luminescence; 100% = ROCK inhibitor wells, 0% = DMSO. 360,000 compounds, 0.044% hits; in the data active = survival enhancement above about 18%;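 also: cells exposed to compounds for 16 hours before the ATP read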
CF NFkB block = cystic fibrosis NF-kB activation inhibition; AID 588850; inhibition, % at 5 µM; KKLEB NF-kB-GFP reporter, PAF-induced, GFP fluorescence overnight; 360,000 compounds, 0.86% hits;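 active = at least 50% inhibition at 5 µM, scaled per plate between neutral and stimulator controls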;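 also: PAF is a Pseudomonas aeruginosa culture filtrate used as stimulus; plate controls were PAF-stimulated DMSO wells for no effect and unstimulated DMSO wells for full effect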
LGR2 inh = inhibitors of bursicon-induced Drosophila LGR2 receptor cAMP signaling | inhibition, % at 9.99 µM | HEK293 LGR2, CRE-luciferase, bursicon-stimulated, 4 h | AID 720647 | 380,000 compounds, 0.35% hits;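 active = drop in luminescence signal, shown as inhibition above about 50% in the replicate tests, limit read from the data, passing the limit was not always enough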;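 also: agonist challenge used bursicon conditioned medium at about half maximal strength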
KKLEB tox = counter-screen for CF NF-kB inhibitors: cytotoxicity | KKLEB CF airway cells viability, ATPlite luminescence, overnight; hits give low values; cells stimulated with P. aeruginosa culture filtrate | 360,000 compounds, 0.36% hits | AID 602141 | activity change (cytotoxicity), % at 5 µM;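 active = corrected activity change at or below -50% at 5 µM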
TWEAK Fn14 block = TWEAK-Fn14 signaling inhibition; TWEAK-stimulated Fn14 reporter cells, luciferase luminescence, 8 h; inhibition, % at 10 µM; 360,000 compounds, 2% hits; in the data active = inhibition above about 50%
HIF-2a inh = blocks HIF-2a reporter activity; 786-0 RCC cells HIF-2a reporter, luciferase luminescence, overnight; inhibition, % at 18.8 µM; 360,000 compounds, 0.72% hits;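 active = inhibition of the luminescence signal of 40% or more relative to plate controls, in a single-dose primary screen at 18.75 µM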
* hit, by the source's call; / = not tested or not shown; ! = repeats disagree. Only some compounds are listed: those with a hit (about 2.3% of all), similar ones and a draw of the others.

SMILES | hiPSC survival | CF NFkB block | LGR2 inh | KKLEB tox | TWEAK Fn14 block | HIF-2a inh
CCOC(=O)c1nn(-c2ccc(F)cc2)cc1O | 0 | 19 | -31 | 12 | 37 | -93
C[C@H](CO)N1C[C@H](C)[C@H](CN(C)Cc2ccc(C(=O)Nc3ccccc3N)cc2)Oc2ccc(NC(=O)NC3CCCCC3)cc2CC1=O | / | / | -31 | / | / | /
COc1ccc(C(=S)N2CCOCC2)cc1OC(=O)c1ccc([N+](=O)[O-])cc1[N+](=O)[O-] | 1 | -17 | 2 | 5 | 100* | 0
O=C(Nc1cc(F)ccc1F)N[C@H]1C=C[C@H](CC(=O)N2CCc3ccccc3C2)O[C@@H]1CO | / | / | 9 | / | / | /
CN1C(=O)c2cc(NC(=O)c3ccc(C(F)(F)F)cc3)ccc2OC[C@@H]2O[C@@H](CC(=O)O)CC[C@@H]21 | / | / | -10 | / | / | /
Cc1ccc(NC(=S)N/N=C/c2c(Cl)cccc2Cl)c(C)c1 | -4 | 50* | -17 | -8 | 7 | -145
CC(C)NC(=O)N[C@@H]1CC[C@H](CC(=O)NCc2ccc(Oc3ccccc3)cc2)O[C@@H]1CO | / | / | -1 | / | / | /
Cc1ccccc1-c1ccc2c(c1)O[C@@H](CN(C)CC1CC1)[C@@H](C)CN([C@H](C)CO)S2(=O)=O | / | / | -4 | / | / | /
O=C(C[C@@H]1CC[C@@H](NC(=O)c2cccc(F)c2)[C@@H](CO)O1)NCc1ccccc1 | / | / | 13 | / | / | /
COc1ccc(/C=N/Nc2ncnc(Cl)c2N)cc1OC | 5 | -5 | -6 | -5 | 2 | -35
CSc1ccccc1C(=O)NCC(c1ccco1)N1CCCCC1 (configuration not stated) | -1 | 2 | / | 6 | -2 | 15
Cc1noc(C)c1NC(=O)Nc1ccc2c(c1)CC(=O)N([C@@H](C)CO)C[C@H](C)[C@@H](CN(C)Cc1ccc(Oc3ccccc3)cc1)O2 | / | / | -1 | / | / | /
CCc1ccc(-c2cc(C(=O)Nn3cnnc3)c3ccccc3n2)cc1 | -5 | -1 | 8 | -32 | 59* | 11
O=C(CSc1cccc[n+]1[O-])NN(c1ccccc1)c1ccccc1 | -1 | -10 | -2 | 3 | 83* | -35
O=C(Nc1ccc(N2CCN(Cc3ccccc3F)CC2)cc1)c1ccccc1[N+](=O)[O-] | -1 | -13 | 3 | -2 | 8 | 19
N=c1c2c(n(Cc3ccc(Br)cc3)c3c1CCC3)CCCC2 | -5 | 45 | -35 | -59* | 41 | 15
CC1C(=O)CCC1(C(=O)O)c1ccccc1 (configuration not stated) | 1 | 1 | 0 | 5 | 98* | 19
Cc1ccccc1C(=O)Nc1cccc(NC(=O)c2ccc(-c3ccc(Br)cc3)o2)c1 | -3 | 44 | / | -53* | -18 | -20
O=C(/C=C\Nc1ccccc1Br)c1ccc2c(c1)OCO2 | -2 | -7 | 79* | -75* | 61* | -28
CN=c1scc(-c2ccc(F)cc2)n1/N=C/c1ccc(O)c(O)c1 | -4 | 13 | 75* | -27 | 88* | -103
CC(=O)CSc1nnc(-c2ccc3c(c2)OCO3)o1 | -3 | -18 | / | 2 | 58* | -28
Cn1cnc([N+](=O)[O-])c1S(=O)(=O)c1cccc(Cl)c1 | -3 | 36 | 2 | -54* | 18 | 35
CCOC(=O)c1ccc(NC(=O)c2cc3c(C)nn(-c4ccccc4Cl)c3s2)s1 | 4 | 70* | / | -70* | -10 | 21
Cc1ccc(CSc2nnc(-c3ccc4c(c3)OCO4)o2)cc1 | -1 | -5 | -22 | -19 | -33 | -233
COCC(=O)N1CC2(CCN(Cc3nccs3)CC2)c2c(n(C)c3cc(OC)ccc23)[C@@H]1CO | / | / | 0 | / | / | /
SMILES | hiPSC survival | CF NFkB block | LGR2 inh | KKLEB tox | TWEAK Fn14 block | HIF-2a inh
CCOC(=O)C1=C(C)Nc2ccc(C)cc2S1 | -1 | 2 | / | 1 | 96* | -32
O=c1ccc(-c2ccc([N+](=O)[O-])cc2)nn1-c1ccccc1 | 5 | -28 | -3 | 7 | 0 | 14
COc1ccc(NC(=O)N(C)C[C@@H]2Oc3ccc(NC(=O)CCC(F)(F)F)cc3C(=O)N([C@@H](C)CO)C[C@@H]2C)cc1 | / | / | -7 | / | / | /
C[C@H](CO)N1C[C@H](C)[C@H](CN(C)Cc2ccc(C(=O)O)cc2)OCCCC[C@H](C)Oc2ccc(NC(=O)CCC(F)(F)F)cc2C1=O | / | / | -5 | / | / | /
CCCOC(=O)CN1C(=O)c2ccccc2C1=O | -1 | 2 | / | 15 | 82* | 1
COc1cc(N=Nc2ccc(Br)cc2)cc(C=O)c1O | 1 | 85* | -1 | -46 | 87* | -72
CCNc1nc(N)nc(-c2cc(Cl)ccc2O)n1 | -2 | 88* | / | -49 | 64* | -185
COc1ccccc1CNC(=O)C[C@@H]1C=C[C@H](NC(=O)CN(C)C)[C@H](CO)O1 | / | / | -1 | / | / | /
O=C(Nc1ccccc1-c1nc2ccccc2[nH]1)c1ccc(S(=O)(=O)N2CCCCC2)cc1 | -3 | -4 | 15 | -5 | 12 | -12
CCN1CCN(Cc2ccc(NC(=O)c3cccc(-c4ccc5nc(NC(=O)C6CC6)sc5n4)c3)cc2C(F)(F)F)CC1 | / | / | 76* | / | / | /
CCCCN(C(=O)CSc1nn(-c2ccc(F)cc2)c(=S)s1)c1c(N)n(CCCC)c(=O)[nH]c1=O | 0 | 34 | 0 | -19 | -8 | 12
C/C(=N\NC(=O)c1cc(-c2cccc([N+](=O)[O-])c2)n[nH]1)c1ccc(F)cc1 | 0 | 20 | -5 | -20 | -27 | 4
COCC(=O)Nc1ccc2c(c1)C(=O)N(C)C[C@H](OC)[C@H](C)CN(CC1CCCCC1)[C@H](C)CO2 | / | / | -9 | / | / | /
CC(C)NC(=O)N(C)C[C@@H]1OCCCC[C@@H](C)Oc2ccc(NC(=O)C3CCCCC3)cc2C(=O)N([C@@H](C)CO)C[C@H]1C | / | / | -9 | / | / | /
C[C@@H]1CN([C@@H](C)CO)C(=O)c2cc(N(C)C)ccc2O[C@@H]1CN(C)Cc1ccc(C(=O)O)cc1 | / | / | -9 | / | / | /
COc1ccc(Nc2nc(N3CCCC3)c3ccccc3n2)cc1 | -4 | -36 | / | 1 | 6 | 6
COc1ccc(-n2nc3cc(C)c(NC(=S)NC(=O)c4ccccc4C)cc3n2)cc1 | 0 | 55* | -36 | -59* | -84 | -163
O=C1/C(=N\S(=O)(=O)c2cccs2)C([n+]2cccc(Cc3ccccc3)c2)=C([O-])c2ccccc21 | 0 | 56* | / | -3 | 32 | 2
Cc1cc(/C=C2\SC(=S)N(C)C2=O)c(C)n1-c1ccc(O)cc1 | 0 | -8 | 64* | -4 | 104* | 45*
C#CCOC(=O)c1ccccc1C(=O)n1nnc2ccccc21 | 0 | 39 | 4 | -28 | 55* | 9
Cc1ccc(-c2cn3cccc(C)c3n2)cc1 | 0 | -29 | 16 | -3 | 33 | -129

Bioassay records (PubChem BioAssay)
